PNC assembly inh – High Content Assay for Compounds that inhibit the Assembly of the Perinucleolar Compartment; PC3M PTB-GFP, PNC prevalence imaging, 16 h; active compounds read low; activity change (PNC), negative = inhibition, % at 10 µM; 140,000 compounds, 3.1% hits; AID 2417, 2010;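 active = readout at or below -70, meaning at least 70% loss of cells showing the perinucleolar compartment, a nuclear body marking cancer cells; inconclusive = readout between -30 and a set limit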
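Compounds are pinned in duplicate onto adhered PC3M cells stably expressing GFP-tagged PTB and incubated 16 h at 37 C. Cells are then fixed, nuclei stained with Hoechst, and PNC-positive cells counted.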
HttQ103 aggreg – qHTS Multiplex Assay to Identify Dual Action Probes in a Cell Model of Huntington: Aggregate Formation (GFP). PC12 HttQ103-GFP aggregates, Acumen cytometry, 40 h. Potency, µM (series often up to 46.1 µM), usual class: inhibitors. 220,000 compounds, 1.1% hits. AID 1688, 2009; note: nearly all actives have a fitted effect of over 60% in size
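Read-out: GFP aggregate count by laser scanning cytometer (488 nm excitation, 500-530 nm emission, 1–25 µm objects >6 SD above background). Cells: PC12, inducible HTTex1-Q103-GFP, 100 nM tebufenozide; compounds titrated.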
ALDH1A1 inh – qHTS Assay for Inhibitors of Aldehyde Dehydrogenase 1 (ALDH1A1); Aldehyde dehydrogenase 1A1 (Homo sapiens), P00352; Purified ALDH1A1, NADH fluorescence, propionaldehyde substrate; Potency, µM (doses to about 75.3 µM), hits mostly inhibitors; 220,000 compounds, 7.3% hits; active = well fitted inhibition curve with a large enough effect, not every such curve was filed as active; inconclusive = small, poorly fitted or top-dose-only effect, or another doubt; inactive = no such curve, though single readings can be large or run the other way
Target sequence (P00352 whole entry, looked up): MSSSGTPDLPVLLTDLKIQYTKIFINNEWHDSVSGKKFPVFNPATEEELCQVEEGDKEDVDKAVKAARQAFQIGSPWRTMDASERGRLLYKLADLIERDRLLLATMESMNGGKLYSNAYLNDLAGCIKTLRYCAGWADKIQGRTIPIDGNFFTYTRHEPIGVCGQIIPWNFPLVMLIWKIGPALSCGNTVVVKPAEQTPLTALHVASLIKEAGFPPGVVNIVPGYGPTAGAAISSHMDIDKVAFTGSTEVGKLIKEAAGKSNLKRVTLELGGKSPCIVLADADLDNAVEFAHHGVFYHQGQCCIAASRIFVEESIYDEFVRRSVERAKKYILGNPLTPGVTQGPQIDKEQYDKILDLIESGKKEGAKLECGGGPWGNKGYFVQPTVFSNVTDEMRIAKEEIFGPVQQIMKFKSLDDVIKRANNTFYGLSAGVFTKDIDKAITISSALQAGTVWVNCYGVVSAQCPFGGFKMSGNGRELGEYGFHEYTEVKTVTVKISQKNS
CBFb RUNX1 block – qHTS Assay for Compounds Blocking the Interaction Between CBF-beta and RUNX1 for the Treatment of Acute Myeloid Leukemia. Runt-related transcription factor 1 (Homo sapiens) + Core-binding factor subunit beta …. AlphaScreen CBFb-His/RUNX1-biotin binding, biochemical. Potency, µM (highest dose often 59.8 µM), usual class: inhibitors. 230,000 tested, under 10 active. AID 1477, 2009
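CBFb-His/RUNX1-biotin, 30 nM each, preincubated 20 min RT; compound 15 min RT; Ni + streptavidin beads 50 ng each, 90 min RT; AlphaScreen read.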
HPGD block – qHTS Assay for Inhibitors of HPGD (15-Hydroxyprostaglandin Dehydrogenase); 15-hydroxyprostaglandin dehydrogenase [NAD(+)] (Homo sapiens), P15428; purified HPGD, NADH fluorescence kinetic, PGE2 substrate; Potency, µM, usual class: inhibitors; 150,000 compounds, 4.3% hits; active = well fitted inhibition curve with a large enough effect, not every such curve was filed as active; inconclusive = small, poorly fitted or top-dose-only effect, or another doubt; inactive = no such curve, though single readings can be large or run the other way
Target sequence (P15428 whole entry, looked up): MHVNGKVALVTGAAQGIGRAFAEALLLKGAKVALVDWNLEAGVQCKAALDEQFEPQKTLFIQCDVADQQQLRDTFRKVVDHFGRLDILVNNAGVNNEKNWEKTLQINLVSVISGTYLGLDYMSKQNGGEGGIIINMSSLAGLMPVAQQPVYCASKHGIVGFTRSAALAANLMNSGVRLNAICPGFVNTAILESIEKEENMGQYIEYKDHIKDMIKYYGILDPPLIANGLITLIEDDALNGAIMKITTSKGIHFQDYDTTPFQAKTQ
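NADH formation kinetics: reaction with 30 uM PGE2 and 1 mM NAD+ (final), 20 nM enzyme, Tris-HCl pH 8 with Tween 20, after 15 min compound preincubation at room temperature. Fluorescence change, last versus first of five reads.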
HTT cytoprotect – qHTS Multiplex Assay to Identify Dual Action Probes in a Cell Model of Huntington: Cytoprotection (ATP); AID 1471, 2008; PC12 HTT-Q103 induced, cytoprotection, ATP luminescence, 40 h; Potency, µM (titrated, usually from 56.4 µM), actives largely listed as activators; 230,000 compounds, 0.14% hits; note: nearly all actives have a fitted effect of over 45% in size
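PC12 cells stably carrying ecdysone-inducible Htt exon 1 (Q103)–GFP were induced with 100 nM tebufenozide (final) alongside library compounds in a dose series. Cytoprotection was scored as retained ATP by ATPlite luminescence.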
A number is an active result; . = inactive; ? = inconclusive; / = not tested or not shown; [ ] = remark or other dose. A selection: hits, their analogues and other compounds. The true share with any hit is near 11%. Unless noted, calls come from the whole dose curve; as a rule, active = well fitted curve in the direction sought with a large enough effect; inconclusive = small, poorly fitted or top-dose-only effect, or another doubt; inactive = no such curve, though single readings can be large; an effect the other way counts as inactive or inconclusive.

SMILES	PNC assembly inh	HttQ103 aggreg	ALDH1A1 inh	CBFb RUNX1 block	HPGD block	HTT cytoprotect
CCOC(=O)c1cnn(-c2nc(SC)nc3sc4c(c23)CCCC4)c1N	.	.	1.1µM	.	.	.
COc1cccc(Cn2c(=O)cnc3cnc(Nc4ccccc4)nc32)c1	/	/	.	/	/	.
Cc1nc(SCC(=O)Nc2ccccn2)n[nH]1	/	.	.	.	/	.
CC(C)c1nnc(NC(=O)c2cccnc2)s1	.	.	.	.	.	.
CC1=CC(C#N)(C#N)C(C#N)(C#N)C(c2ccccc2)N1 (stereo not drawn)	.	.	?	.	?	.
COCc1cc(C)nc2sc(C(=O)NN)c(-n3cccc3)c12	/	.	0.5µM	.	/	.
COc1ccccc1CN1CCCC2(CCN(C(=O)c3cccc(F)c3)CC2)C1	/	/	.	/	.	.
O=C1CCCc2c1cc(-c1ccccc1)n2-c1ccc(O)cc1	.	.	.	.	.	.[10 µM]
CCCCC1=CC2=CC(=O)C(C)(OC(=O)c3ccc(Cl)nc3)C(=O)C2=CO1 (stereo not drawn)	/	/	.	.	.	.
CCN(C(=O)c1ccc(Cl)c([N+](=O)[O-])c1)c1ccccc1	/	.[9.22 µM]	13µM	.	/	.[10 µM]
CC(C)(C)c1ccc(-c2nnc(SCC(=O)c3ccc4c(c3)OCCO4)o2)cc1	.	.	?	.	.	.
CC(=O)CC1(O)C(=O)N(CN2CCN(c3ccccc3)CC2)c2ccccc21 (stereo not drawn)	.	.	.	.	/	.[10 µM]
FC(F)(F)c1nnc2c(Sc3ccccc3)nc3ccccc3n12	.	.	.	.	.	.[10 µM]
C(=N\Nc1nc(Nc2ccccc2)nc(Nc2ccccc2)n1)/c1cccnc1	/	4.47µM	.	.	/	.[10 µM]
CCOC(=O)C(=O)C1=C(N2CCOCC2)/C(=C\c2ccc(F)cc2)CC1	.	.	13µM	.	.	.[10 µM]
O=C1CC[C@H](C(=O)N[C@@H]2C[C@H]2c2ccccc2)N1	/	.	/	/	/	.
O=C(c1ccco1)N(CCC(c1ccccc1)c1ccco1)Cc1ccccc1 (stereo not drawn)	.	.	8.9µM	.	.	.[10 µM]
COc1ccc(OC)c(-n2c(-c3ccc(C)cc3)n[nH]c2=S)c1	.	.	17.8µM	.	?	.
CSc1nc(N)nc(SCC(=O)Nc2ccc(Cl)cc2)c1C#N	?	.	?	.	?	.
CCC(c1nnnn1CCc1ccccc1)N(Cc1ccco1)Cc1cc2c(C)ccc(C)c2[nH]c1=O (stereo not drawn)	.	?	22.4µM	.	.	.[10 µM]
CC1(C)Cc2nc3oc4c(N5CCOCC5)ncnc4c3cc2CO1	-109.4	.	?	.	?	.
COc1cc(OC)cc(C(=O)NNC(=S)Nc2ccc(S(N)(=O)=O)cc2)c1	/	.[9.22 µM]	11.2µM	.	/	.
CCCCCCCCCc1nc2sc3c(c2c(=O)n1NC(=O)c1ccccc1[N+](=O)[O-])CC(C)(C)OC3	.	.	1.4µM	.	.	.[10 µM]
CC(C)(C)n1nnnc1C(c1cccc(C#N)c1)N1CCN2CCCC2C1 (stereo not drawn)	.	.	20µM	.	.	.
C=CCOC(=O)N[C@@H](CCc1ccccc1)C(C(C)=O)C(C)=O	/	/	.	.	.	?
SMILES	PNC assembly inh	HttQ103 aggreg	ALDH1A1 inh	CBFb RUNX1 block	HPGD block	HTT cytoprotect
Cc1ccc(-n2c(=O)c3sccc3n(CC(=O)NCc3ccco3)c2=O)cc1F	.	.	?	.	.	.
Cc1nonc1NC(=O)CSc1nnc(-c2ccoc2C)n1-c1cccc(Cl)c1	?	.	10µM	.	.	.[1.9 µM]
COc1cc(C2CC(=O)NC3=C2C(=O)CC(C)(C)C3)ccc1O (stereo not drawn)	?	?	.	.	.	?
CCOCCn1cnc2sc(C(=O)Nc3nc(C)c(C(=O)OCC)s3)c(C)c2c1=O	-82	.[9.22 µM]	.	.	.	.
C/C(=C\C(=O)c1ccc(Br)cc1)Nc1ccc(Cl)cc1	.	.	?	.	.	/
FC(F)(F)c1ccccc1-c1ccc2ncnc(NCCN3CCOCC3)c2c1	/	/	.	/	/	.
CCOc1ccc(CSC2=NCCN2)cc1Cl	.	.	.	.	.	.[10 µM]
Nc1c2c(nc3ccccc13)CCC[C@H]2O	/	/	/	/	/	.[1.9 µM]
CCOC(=O)c1sc(NC(=O)CSc2nnnn2-c2ccccc2)nc1C	.	.	?	.	.	.[10 µM]
O=C(O)CCC(=O)c1ccc2c(c1)OCCO2	.	.	.	.	.	.
OCCN1CCN(c2nc(NCc3ccco3)c3ccccc3n2)CC1	-88.0	.	?	.	.	.[10 µM]
COc1ccc(C(=O)c2coc(-c3ccccc3C(=O)O)c2C(=O)O)cc1	.	.	.	.	.	/
CCN(CC)C1=CC(=O)OC12CCCCC2	.	.	14µM	.	35µM	.
CCOc1ccccc1-c1ccc(C(=O)O)o1	/	/	?	.	?	.
O=C(O)c1ccc2c(c1)C(=O)N(Cc1ccc3c(c1)OCO3)C2=O	.	.[9.22 µM]	.	.	4.47µM	.
Cn1c(=O)c2c(nc(N3CCCCCC3)n2CCSc2nc3ccccc3o2)n(C)c1=O	?	.	4.5µM	.	.	.
COc1ccccc1CNc1ccnc(-c2cccc(NS(C)(=O)=O)c2)n1	/	/	.	/	/	.
CCOC(=O)N1CC=C2C(C#N)=C(N)C(C#N)(C#N)[C@H](c3ccsc3)[C@H]2C1	.	0.562µM	?	.	.	.
CC(C)c1ccc(NC(=O)C2CCCN(S(=O)(=O)c3cnc[nH]3)C2)cc1 (stereo not drawn)	.	.	.	.	.	.
NNC(=O)CCc1nc2ccccc2[nH]1	/	.	.	.	/	/
COc1ccc(-c2nnc3n2N=C(c2c(OC)cccc2OC)CS3)c(OC)c1	/	/	/	.	/	/

Screening results: PubChem, National Center for Advancing Translational Sciences (NCATS)
